From PubChem BioAssay
Active and inactive are the calls of the source.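 The calls were made as follows, unless noted: active = normalized viability below 100% at a tested concentration; inactive = the rest.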

Legend:
[1] = sensitizers of A549 cells to miR-34 induction, primary screen, imaging, A549 dox-inducible miR-34, nuclei and caspase counts (AID 1347080;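 active = compounds whose cell count with miR-34 switched on is under 0.7 times the count with it off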); details: A549 miR-34 inducible, Hoechst nuclei count, 48 h
[2] = survival rescue of mitochondrial mutant cells in low glucose, primary screen, MELAS cybrids, Rieske KO mouse fibroblasts, CellTiter-Glo (AID 1508586;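 active = mean z-score across replicates of 1.96 or higher in either the MELAS or the Rieske mutant cell line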;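 also: z relative to plate mean and SD of compound and empty wells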)
[3] = ovarian cancer cell viability with rucaparib, profiling panel, oncology-focused library, rucaparib conditional (AID 1508598); details: patient-derived ovarian cancer cells, CellTiter-Glo viability, 144 h, stronger effect = lower value
[4] = stronger effect = lower value, cell number ratio, induced over uninduced
[5] = measured here: relative caspase fold change +Dox/-Dox
[6] = measured here: total cells with miR-34 induction, stronger effect = lower value
[7] = measured here: total cells without miR-34 induction
[8] = MELAS cybrid survival, CellTiter-Glo 48 h, stronger effect = higher value
[9] = Rieske KO mouse fibroblast survival, CellTiter-Glo 72 h
[10] = at 0.000305 µM, OCI-C5x cells, with rucaparib 10 µM, 100% = cells with rucaparib alone
[11] = at 0.000305 µM, OCI-C5x cells, without rucaparib
[12] = at 0.000305 µM, OCI-P5x cells, with rucaparib 20 µM, 100% = cells with rucaparib alone
[13] = at 0.000305 µM, OCI-P5x cells, without rucaparib
[14] = at 0.00122 µM, OCI-C5x cells, with rucaparib 10 µM, 100% = cells with rucaparib alone
[15] = at 0.00122 µM, OCI-C5x cells, without rucaparib
[16] = at 0.00122 µM, OCI-P5x cells, with rucaparib 20 µM, 100% = cells with rucaparib alone
[17] = at 0.00122 µM, OCI-P5x cells, without rucaparib
[18] = at 0.00488 µM, OCI-C5x cells, with rucaparib 10 µM, 100% = cells with rucaparib alone
[19] = at 0.00488 µM, OCI-C5x cells, without rucaparib
[20] = at 0.00488 µM, OCI-P5x cells, with rucaparib 20 µM, 100% = cells with rucaparib alone
[21] = at 0.00488 µM, OCI-P5x cells, without rucaparib
[22] = at 0.0195 µM, OCI-C5x cells, with rucaparib 10 µM, 100% = cells with rucaparib alone
[23] = at 0.0195 µM, OCI-C5x cells, without rucaparib
[24] = at 0.0195 µM, OCI-P5x cells, with rucaparib 20 µM, 100% = cells with rucaparib alone
[25] = at 0.0195 µM, OCI-P5x cells, without rucaparib
[26] = at 0.0781 µM, OCI-C5x cells, with rucaparib 10 µM, 100% = cells with rucaparib alone
[27] = at 0.0781 µM, OCI-C5x cells, without rucaparib
[28] = at 0.0781 µM, OCI-P5x cells, with rucaparib 20 µM, 100% = cells with rucaparib alone
[29] = at 0.0781 µM, OCI-P5x cells, without rucaparib
[30] = at 0.313 µM, OCI-C5x cells, with rucaparib 10 µM, 100% = cells with rucaparib alone
[31] = at 0.313 µM, OCI-C5x cells, without rucaparib
[32] = at 0.313 µM, OCI-P5x cells, with rucaparib 20 µM, 100% = cells with rucaparib alone
[33] = at 0.313 µM, OCI-P5x cells, without rucaparib
[34] = at 1.25 µM, OCI-C5x cells, with rucaparib 10 µM, 100% = cells with rucaparib alone
[35] = at 1.25 µM, OCI-C5x cells, without rucaparib
[36] = at 1.25 µM, OCI-P5x cells, with rucaparib 20 µM, 100% = cells with rucaparib alone
[37] = at 1.25 µM, OCI-P5x cells, without rucaparib
[38] = at 5 µM, OCI-C5x cells, with rucaparib 10 µM, 100% = cells with rucaparib alone
[39] = at 5 µM, OCI-C5x cells, without rucaparib
[40] = at 5 µM, OCI-P5x cells, with rucaparib 20 µM, 100% = cells with rucaparib alone
[41] = at 5 µM, OCI-P5x cells, without rucaparib

CC(C)n1c(C=CC(O)CC(O)CC(=O)O)c(-c2ccc(F)cc2)c2ccccc21 (stereo unspecified)
0.928: fold change [1, 5]
1410: cell count [1, 7]
inactive: fold change [1, 4] 1.12 | z-score [2, 8] 0.699
1580: cell count [1, 6]
-1.97: z-score [2, 9]

Cc1cc(NC(=O)c2cccc(NC(=O)C=CCN(C)C)c2)ccc1Nc1nccc(-c2cccnc2)n1
0.143: z-score [2, 9]
0.805: fold change [1, 5]
6390: cell count [1, 7]
inactive: fold change [1, 4] 0.969 | z-score [2, 8] -0.659
6190: cell count [1, 6]

Cc1cc(C)c(S(=O)(=O)n2cc(C)cc2C)c(C)c1
0.448: fold change [1, 5]
7540: cell count [1, 6]
8180: cell count [1, 7]
inactive: fold change [1, 4] 0.922 | z-score [2, 8] -0.318 | viability [3, 10] 109% | viability [3, 11] 106% | viability [3, 12] 102% | viability [3, 13] 104% | viability [3, 14] 121% | viability [3, 15] 104% | viability [3, 18] 116% | viability [3, 19] 101% | viability [3, 20] 106% | viability [3, 21] 101% | viability [3, 22] 112% | viability [3, 24] 105% | viability [3, 26] 128% | viability [3, 27] 102% | viability [3, 30] 122% | viability [3, 31] 109% | viability [3, 32] 101% | viability [3, 34] 113% | viability [3, 36] 106% | viability [3, 37] 102% | viability [3, 38] 122% | viability [3, 39] 110% | viability [3, 40] 101% | viability [3, 41] 102%
0.313: z-score [2, 9]
active: viability [3, 16] 97.6% | viability [3, 17] 96% | viability [3, 23] 94% | viability [3, 25] 97.2% | viability [3, 28] 99.3% | viability [3, 29] 97.7% | viability [3, 33] 98.8% | viability [3, 35] 94.4%

OCCn1cc(-c2ccc3c(c2)CCC3=NO)c(-c2ccncc2)n1
inactive: fold change [1, 4] 1.01 | z-score [2, 8] -0.459 | viability [3, 10] 116% | viability [3, 11] 107% | viability [3, 14] 114% | viability [3, 15] 113% | viability [3, 16] 103% | viability [3, 18] 120% | viability [3, 20] 103% | viability [3, 21] 101% | viability [3, 22] 116% | viability [3, 23] 121% | viability [3, 24] 102% | viability [3, 25] 101% | viability [3, 26] 115% | viability [3, 27] 122% | viability [3, 29] 103% | viability [3, 30] 118% | viability [3, 31] 125% | viability [3, 34] 118% | viability [3, 35] 131% | viability [3, 38] 124% | viability [3, 39] 137%
active: viability [3, 12] 91.8% | viability [3, 13] 92.8% | viability [3, 17] 92.9% | viability [3, 19] 92.1% | viability [3, 28] 99% | viability [3, 32] 95.5% | viability [3, 33] 93.7% | viability [3, 36] 90.7% | viability [3, 37] 96.5% | viability [3, 40] 88.8% | viability [3, 41] 98%
7830: cell count [1, 6]
0.407: z-score [2, 9]
0.852: fold change [1, 5]
7730: cell count [1, 7]

COc1c(O)cc2c(c1O)[C@@H]1OC(CO)C(O)C(O)[C@H]1OC2=O (stereo partly specified)
inactive: fold change [1, 4] 0.888 | z-score [2, 8] -0.313
1.9: fold change [1, 5]
9300: cell count [1, 7]
8260: cell count [1, 6]
0.533: z-score [2, 9]

Nc1nonc1C(=Nc1ccc(F)c(Cl)c1)NO
9860: cell count [1, 7]
8500: cell count [1, 6]
1.22: z-score [2, 9]
active: viability [3, 12] 87% | viability [3, 13] 92.2% | viability [3, 16] 90.4% | viability [3, 17] 100% | viability [3, 20] 94% | viability [3, 21] 98% | viability [3, 24] 99.2% | viability [3, 25] 95.7% | viability [3, 29] 100% | viability [3, 32] 99.5% | viability [3, 36] 91.9% | viability [3, 37] 99.5% | viability [3, 40] 79% | viability [3, 41] 90.1%
0.685: fold change [1, 5]
inactive: fold change [1, 4] 0.862 | z-score [2, 8] -0.315 | viability [3, 10] 127% | viability [3, 11] 108% | viability [3, 14] 121% | viability [3, 15] 110% | viability [3, 18] 122% | viability [3, 19] 114% | viability [3, 22] 124% | viability [3, 23] 101% | viability [3, 26] 116% | viability [3, 27] 107% | viability [3, 28] 105% | viability [3, 30] 116% | viability [3, 31] 107% | viability [3, 33] 102% | viability [3, 34] 127% | viability [3, 35] 115% | viability [3, 38] 114% | viability [3, 39] 120%

COC(=O)[C@]12CCC(C)(C)C[C@@H]1[C@@H]1C(=O)C=C3[C@]4(C)C=C(C#N)C(=O)C(C)(C)[C@@H]4CC[C@@]3(C)[C@]1(C)CC2
0.469: fold change [1, 5]
inactive: fold change [1, 4] 0.818 | z-score [2, 8] -0.649
308: cell count [1, 6]
-3.82: z-score [2, 9]
376: cell count [1, 7]

CCOC(=O)c1[nH]c2cc(Cl)ccc2c1C(C(=O)NC(C)(C)C)N(C=O)Cc1ccc(Cl)cc1 (stereo unspecified)
0.584: fold change [1, 5]
active: viability [3, 12] 75.1% | viability [3, 13] 82% | viability [3, 16] 66.5% | viability [3, 17] 73% | viability [3, 20] 67.1% | viability [3, 21] 64.8% | viability [3, 24] 69.4% | viability [3, 25] 63.9% | viability [3, 28] 96.7% | viability [3, 32] 99.6% | viability [3, 33] 99.6% | viability [3, 40] 62%
inactive: fold change [1, 4] 0.989 | z-score [2, 8] -0.405 | viability [3, 10] 118% | viability [3, 11] 105% | viability [3, 14] 112% | viability [3, 15] 113% | viability [3, 18] 113% | viability [3, 19] 104% | viability [3, 22] 110% | viability [3, 23] 116% | viability [3, 26] 114% | viability [3, 27] 102% | viability [3, 29] 103% | viability [3, 30] 108% | viability [3, 31] 106% | viability [3, 34] 111% | viability [3, 35] 105% | viability [3, 36] 103% | viability [3, 37] 102% | viability [3, 38] 116% | viability [3, 39] 120% | viability [3, 41] 101%
2780: cell count [1, 7]
-1.07: z-score [2, 9]
2750: cell count [1, 6]
